Values without a mark were called inactive. Records with an inconclusive call do not appear. Calls of active or inactive are those of the source. Unless noted, calls come from the whole dose curve; as a rule, active = well fitted curve in the direction sought with a large enough effect in the repeat runs; inconclusive = weak or mixed curves; inactive = no such curve, though single readings can be large; an effect the other way counts as inactive or inconclusive.

A short description of test [1]: Caspase-3/7 induction in HepG2 cells by small molecules, qHTS assay (AID 1346978). Note: nearly all actives have a fitted effect of over 15% in size. The note with it: HepG2 caspase-3/7 activation, Caspase-Glo luminescence, 17 h; series mostly up to 92.4 µM. Summed up: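 Caspase-3/7 induction was measured by Caspase-Glo 3/7 luminescence (30 min, room temperature) after a 17 hr compound exposure of wild-type HepG2 cells seeded at 2,000 per well and pre-incubated 5 hr.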
A general note: qHTS replaces the single test concentration by a dilution series.

The nature of test [2]: Caspase-3/7 induction in CHO-K1 cells by small molecules, qHTS assay (AID 1346980). Note: nearly all actives have a fitted effect of over 15% in size. The following applies: CHO-K1 caspase-3/7 induction, Caspase-Glo luminescence, 17 h; series mostly up to 92.4 µM. Summed up: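 Luminescent Caspase-Glo 3/7 read (30min, room temperature) quantified apoptosis induction. Cells were wild-type CHO-K1, treated with compound for 17hr at 37 C and 5% CO2.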

For test [3], the target named is Nuclear receptor subfamily 1 group I member 2 (Homo sapiens) (UniProt O75469). The test is described as follows: Human pregnane X receptor (PXR) small molecule agonists, qHTS assay (AID 1346982). Note: nearly all actives have a fitted effect of over 35% in size. Note: potency is the fitted concentration of half-maximal effect. The note with it: PXR-Luc HepG2, CYP3A4 luciferase reporter, 24 h; series mostly up to 92.4 µM. Summed up:
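Cells: HepG2 stably carrying PXR-Luc. Medium held 5% charcoal-stripped FBS. Compounds in DMSO added after 5 hr plating, incubated 24 hr, then luminescence quantified with ONE-Glo.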

In test [4] the target is Acetylcholinesterase (Homo sapiens) (UniProt P22303). Description: Acetylcholinesterase (AChE) small molecule antagonists: colormetric cell-based qHTS assay (AID 1347395; calls by dose curve; note: nearly all actives have a fitted effect of over 30% in size; note: potency is the fitted concentration of half-maximal effect). The following applies: SH-SY5Y cells AChE activity, colorimetric (Ellman); series mostly up to 115 µM. Summed up:
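Quantitative HTS in attached SH-SY5Y cells: 30 min compound exposure, then 90 min with acetylthiocholine and DTNB at 37 C; colour from thiocholine reports AChE activity.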

For test [5] the target is unchanged. Description: Acetylcholinesterase (AChE) small molecule antagonists: enzyme-based qHTS assay (AID 1347397; calls by dose curve; note: nearly all actives have a fitted effect of over 55% in size; note: potency is the fitted concentration of half-maximal effect). The note with it: Potency: AChE enzyme activity inhibition; series mostly up to 115 µM. In outline: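 First, recombinant human AChE (50 mU/mL as dispensed) received test compound or DMSO. Second, plates stood 30 min at room temperature. Third, DTNB and acetylthiocholine were added, followed by 10 min at room temperature and colorimetric detection.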

Test [6] in a line: Caspase-3/7 induction in CHO-K1 cells by small molecules, qHTS cell viability counter screen (AID 1346979). Note: nearly all actives have a fitted effect of over 35% in size. Note: potency is the fitted concentration of half-maximal effect. The note with it: CellTiter-Fluor fluorescence, 17 h; series mostly up to 92.4 µM. In outline: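 Seeding: 1,500 CHO-K1 cells/well. Rest: 5hr, 37C. Treatment: compounds in DMSO, 16hr. Read: CellTiter-Fluor, 1hr, fluorescence.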
Test [7] is described as follows: Caspase-3/7 induction in HepG2 cells by small molecules, qHTS cell viability counter screen (AID 1346981). Note: nearly all actives have a fitted effect of over 30% in size. The following applies: CellTiter-Fluor fluorescence, 17 h; series mostly up to 92.4 µM. Summed up:
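Cell viability is measured as a cytotoxicity counter screen alongside the Caspase-Glo 3/7 readout in identical wells. Wild-type HepG2 cells are treated with test compounds for 16 hr at 37 C before CellTiter-Fluor addition and a 1-hr incubation.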

Test [8] concerns the target Nuclear receptor subfamily 1 group I member 2 (Rattus norvegicus) (UniProt Q9R1A7). Description: Rat pregnane X receptor (rPXR) activation by small molecules, qHTS assay (AID 1346983). Note: nearly all actives have a fitted effect of over 20% in size. The following applies: rPXR luciferase reporter cells, One-Glo luminescence, 24 h; max activation: active compounds read high. Summed up:
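Luminescent readout (One-Glo luciferase, 30 min room temperature) followed 24 hr compound treatment at 37 C of rPXR cells plated 2,000 per well and preincubated 5hr; qHTS format with compounds delivered in DMSO.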

Test [9] concerns the target Nuclear receptor subfamily 1 group I member 2 (Homo sapiens) (UniProt O75469). Description: CYP3A4 induction through human pregnane X receptor (PXR) by small molecules, qHTS assay (AID 1346984). Note: nearly all actives have a fitted effect of over 40% in size. The following applies: DPX-2 HepG2 PXR, CYP3A4-luciferin luminescence, 24 h; series mostly up to 46.1 µM. Summed up:
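Quantitative HTS in DPX-2 cells, i.e. HepG2 transfected with PXR response element and CYP3A4-promoter luciferase. Compounds in DMSO incubated 24hr at 37C; then P450-Glo CYP3A4 substrate, 3uM final, 3hr; One-Glo luminescence.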

Test [10] has the same target. Description: Human pregnane X receptor (PXR) activation by small molecules, qHTS assay (AID 1346985). Note: nearly all actives have a fitted effect of over 40% in size. The note with it: DPX-2 HepG2 CYP3A4-luciferase, 24 h; series mostly up to 38.3 µM. In outline:
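DPX-2 cells (HepG2 co-transfected with a PXR response element and a CYP3A4-promoter luciferase construct) were seeded at 2,000 per well, rested 5 hr at 37C, then exposed to DMSO-dissolved compounds for 24 hr. Activation was read as luciferase luminescence.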
% is set by controls: 0 for no effect and ±100 for the full control effect.

Chain of Nuclear receptor subfamily 1 group I member 2 (Rattus norvegicus) (Q9R1A7 whole entry, looked up): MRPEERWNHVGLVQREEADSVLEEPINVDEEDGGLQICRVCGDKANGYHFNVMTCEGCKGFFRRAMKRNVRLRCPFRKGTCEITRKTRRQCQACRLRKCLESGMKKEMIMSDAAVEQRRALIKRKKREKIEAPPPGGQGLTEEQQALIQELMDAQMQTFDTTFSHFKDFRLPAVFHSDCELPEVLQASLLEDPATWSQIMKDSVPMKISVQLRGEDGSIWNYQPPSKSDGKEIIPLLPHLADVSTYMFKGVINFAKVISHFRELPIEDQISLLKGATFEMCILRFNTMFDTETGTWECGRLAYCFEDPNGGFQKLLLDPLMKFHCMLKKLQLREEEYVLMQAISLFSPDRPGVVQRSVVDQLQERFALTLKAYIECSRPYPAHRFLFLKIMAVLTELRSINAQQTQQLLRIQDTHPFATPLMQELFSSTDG
Chain of Acetylcholinesterase (Homo sapiens) (P22303 whole entry, looked up): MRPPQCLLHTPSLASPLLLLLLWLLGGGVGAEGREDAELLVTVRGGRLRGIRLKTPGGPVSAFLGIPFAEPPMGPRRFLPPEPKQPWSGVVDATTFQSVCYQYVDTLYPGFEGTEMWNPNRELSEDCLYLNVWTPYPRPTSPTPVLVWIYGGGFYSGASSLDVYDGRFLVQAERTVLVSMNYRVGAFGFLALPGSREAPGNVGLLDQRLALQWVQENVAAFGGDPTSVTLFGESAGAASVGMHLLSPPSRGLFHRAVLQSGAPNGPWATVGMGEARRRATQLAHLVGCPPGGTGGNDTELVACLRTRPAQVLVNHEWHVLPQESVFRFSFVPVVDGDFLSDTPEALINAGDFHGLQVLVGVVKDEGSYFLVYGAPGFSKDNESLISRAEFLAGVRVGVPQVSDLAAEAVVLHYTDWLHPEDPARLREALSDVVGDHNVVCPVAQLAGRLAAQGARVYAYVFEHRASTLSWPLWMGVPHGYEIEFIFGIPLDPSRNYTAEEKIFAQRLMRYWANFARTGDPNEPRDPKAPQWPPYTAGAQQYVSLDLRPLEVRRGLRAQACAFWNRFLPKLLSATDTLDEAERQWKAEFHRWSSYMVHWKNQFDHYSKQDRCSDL
Chain of Nuclear receptor subfamily 1 group I member 2 (Homo sapiens) (O75469 whole entry, looked up): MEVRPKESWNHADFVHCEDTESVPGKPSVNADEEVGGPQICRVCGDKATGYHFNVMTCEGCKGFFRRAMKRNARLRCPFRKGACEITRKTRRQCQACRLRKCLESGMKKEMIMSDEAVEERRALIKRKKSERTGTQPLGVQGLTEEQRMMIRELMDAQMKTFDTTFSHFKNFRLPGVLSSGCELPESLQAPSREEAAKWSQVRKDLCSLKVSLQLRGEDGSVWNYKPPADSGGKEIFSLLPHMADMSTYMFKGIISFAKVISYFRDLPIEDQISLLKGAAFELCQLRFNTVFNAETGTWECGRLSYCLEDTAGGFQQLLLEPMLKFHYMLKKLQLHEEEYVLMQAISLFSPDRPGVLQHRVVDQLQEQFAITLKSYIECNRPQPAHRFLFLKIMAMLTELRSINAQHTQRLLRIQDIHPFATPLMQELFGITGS

For the molecule `O=C(Nc1ccccc1)N(Cc1ccc(Cl)cc1)C1CCCC1`, the Potency entry in test [1], in [2], in [4] and in [5] was “inactive” in each case. Besides, the Potency in test [3] is 6.11 µM (active).
As for `CCCCN(CCCCO)N=O`, the Potency result in [1], in test [6], in test [2], in test [3], in test [4] and in test [5] was “inactive” throughout.
Take `N#CCNCC#N`: the Potency entry in test [1], in test [6], in [2], in test [3], in test [4] and in [5] was “inactive” each time.
As to `O=C(Nc1ccccc1)c1ccccc1I`, the Potency entry in [1], in test [2], in test [7], in test [4] and in test [5] was “inactive” in each case. Further, in test [3], the Potency is 68.6 µM (active).
For the molecule `CN(C)CCc1ccc(O)cc1`, the Potency entry in test [1], in test [2], in [7], in [3], in test [9] and in [10] was “inactive” in each case. Also, the Potency entry in test [4] and in test [5] was “inactive” in each case. In test [8], the max activation was -2.69%.
`Fc1ccc(C2(Cn3cncn3)OC2c2ccccc2Cl)cc1` (stereo not given): the Potency entry in test [1], in test [2], in test [7], in [4] and in test [5] was “inactive” each time.
Take `CCOP(=S)(OCC)SCSP(=S)(OCC)OCC`: the Potency entry in [1] and in test [7] was “inactive” each time. The Potency is 5.45 µM (active) in [3], 39.9 µM (active) in test [4] and 63.3 µM (active) in [5].
On to `O=P(O)(Oc1ccccc1)Oc1ccccc1`, for which the Potency result in test [1], in test [6], in test [2], in [3], in test [4] and in test [5] was “inactive” in each case.
Regarding `ClC(Cl)C(Cl)Cl`, the Potency result in [1], in [6], in [7], in test [4] and in test [5] was “inactive” each time. Further, the Potency in test [3] was 55 µM (active).
Take `CC1(C(=O)Nc2ccc(O)c(Cl)c2Cl)CCCCC1`: the Potency entry in [1], in test [2], in test [7], in [4] and in [5] was “inactive” in each case. In addition, in test [3], the Potency is 19.3 µM (active).
With `CCCSC(=O)N(CCC)CCC`, the Potency result in [1], in [6], in [2], in test [3], in [4] and in test [5] was “inactive” each time.
Take `CC1COC2(c3ccccc3Cl)c3cc(Cl)ccc3NC(=O)CN12` (stereo not given): the Potency result in test [1], in test [2], in test [4] and in test [5] was “inactive” throughout. Further, the Potency in test [3] was 23.7 µM (active).
As for `Nc1cc(Cl)ccc1O`, the Potency entry in [1], in test [2], in test [4] and in test [5] was “inactive” in each case. Moreover, the Potency in [6] was 29.6 µM (active).
Consider `C=CCC1=C(C)[C@@H](OC(=O)[C@@H]2[C@@H](C=C(C)C)C2(C)C)CC1=O`, for which the Potency result in [1], in test [4] and in test [5] was “inactive” in each case. The values for the Potency in test [6] and in test [3] were 43.3 µM (active) and 9.69 µM (active), respectively.
Turning to `C(CCOCC1CO1)COCC1CO1` (stereo not given), the Potency entry in test [1], in [6], in test [2], in test [3], in test [4] and in [5] was “inactive” in each case.
For `O=C1OC(=O)C2C1C1(Cl)C(Cl)=C(Cl)C2(Cl)C1(Cl)Cl` (stereo not given), the Potency result in [1], in [6], in [2], in test [3], in [4] and in test [5] was “inactive” in each case.
For `CNC(=O)Oc1c(C(C)(C)C)cc(C)cc1C(C)(C)C`, the Potency result in [1], in test [6], in test [2], in test [3], in test [4] and in test [5] was “inactive” in each case.
Regarding `O=C1CN=C(c2ccccc2)c2cc([N+](=O)[O-])ccc2N1`, the Potency result in test [1], in test [6], in [2], in test [9], in test [10] and in test [4] was “inactive” in each case. The Potency entry in test [5] is “inactive”. In addition, the max activation in test [8] was -2.6%.
Take `CCOC(=O)C(c1c(O)c2ccccc2oc1=O)c1c(O)c2ccccc2oc1=O`: the Potency entry in test [1], in [6], in test [2], in test [4] and in test [5] was “inactive” each time.
Consider `CCOC(=O)/C=C(C)/C=C/C[C@@H](C)CCCC(C)C`, for which the Potency entry in test [1], in [9], in test [10], in test [4] and in test [5] was “inactive” each time. The max activation in test [8] was -2.62%.
As to `Fc1cc(Br)ccc1CBr`, the Potency entry in test [1], in test [2], in test [7], in [3], in test [4] and in test [5] was “inactive” in each case.
For `CS(=O)(=O)c1cc(C(F)(F)F)ccc1C(=O)c1cnoc1C1CC1`, the Potency result in test [1], in test [6], in test [2], in test [3], in test [4] and in [5] was “inactive” in each case.
With `O=C(O)C(Br)CBr` (stereo not given), the Potency result in test [1], in test [2], in [7], in test [4] and in test [5] was “inactive” in each case. In test [3], the Potency was 62.2 µM (active).
`CSc1ccc(C(=O)C(C)(C)N2CCOCC2)cc1`: the Potency entry in test [1], in test [6], in test [2], in [4] and in test [5] was “inactive” throughout.
`C=C(C)[C@@H]1CC=C(C=O)CC1`: the Potency entry in [1], in test [2], in test [7], in [4] and in test [5] was “inactive” throughout.
Regarding `CC(C)CP(=S)(S)CC(C)C`, the Potency result in test [1], in test [3], in [4] and in [5] was “inactive” each time. Besides, the Potency in [6] is 48.6 µM (active).
For the molecule `N#CC(O)c1ccccc1` (stereo not given), the Potency entry in test [1], in test [2], in [4] and in test [5] was “inactive” throughout.
